# Test results: ChEMBL document CHEMBL1961873, “Compounds: GSK PKIS; Assays: Nanosyn kinase panel” (2012)
# Columns and labels:
# [1] = molecular target: High affinity nerve growth factor receptor (Homo sapiens) (UniProt P04629); settings: at 1 µM;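 also: each value is the mean percent inhibition of TRKA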
# [2] = molecular target: BDNF/NT-3 growth factors receptor (Homo sapiens) (UniProt Q16620); settings: at 0.1 µM
# [3] = molecular target: BDNF/NT-3 growth factors receptor (Homo sapiens) (UniProt Q16620); settings: at 1 µM
# [4] = molecular target: NT-3 growth factor receptor (Homo sapiens) (UniProt Q16288); settings: at 0.1 µM
# Chain of NT-3 growth factor receptor (Homo sapiens) (Q16288 32-839 limits assumed): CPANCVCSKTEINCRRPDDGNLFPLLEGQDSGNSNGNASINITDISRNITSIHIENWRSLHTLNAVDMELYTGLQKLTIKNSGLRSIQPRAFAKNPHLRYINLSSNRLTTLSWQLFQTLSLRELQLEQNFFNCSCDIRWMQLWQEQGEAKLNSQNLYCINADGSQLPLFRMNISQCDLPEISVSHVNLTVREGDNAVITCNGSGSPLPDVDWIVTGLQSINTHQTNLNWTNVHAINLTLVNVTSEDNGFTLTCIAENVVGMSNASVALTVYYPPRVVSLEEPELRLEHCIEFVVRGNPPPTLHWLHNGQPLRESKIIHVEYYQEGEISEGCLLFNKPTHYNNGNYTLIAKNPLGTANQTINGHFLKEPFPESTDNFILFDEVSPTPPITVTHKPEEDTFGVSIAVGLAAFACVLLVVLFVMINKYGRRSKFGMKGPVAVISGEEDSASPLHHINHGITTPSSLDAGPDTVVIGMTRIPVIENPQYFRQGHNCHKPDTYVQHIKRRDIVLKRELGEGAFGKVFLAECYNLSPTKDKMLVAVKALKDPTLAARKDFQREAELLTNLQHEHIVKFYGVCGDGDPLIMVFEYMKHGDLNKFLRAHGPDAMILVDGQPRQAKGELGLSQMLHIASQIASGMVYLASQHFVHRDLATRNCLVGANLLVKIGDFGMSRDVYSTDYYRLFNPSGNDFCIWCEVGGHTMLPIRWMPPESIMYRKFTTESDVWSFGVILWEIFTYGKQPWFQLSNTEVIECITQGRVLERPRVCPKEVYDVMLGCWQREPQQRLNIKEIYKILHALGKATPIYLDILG
# [5] = molecular target: NT-3 growth factor receptor (Homo sapiens) (UniProt Q16288); settings: at 1 µM
# [6] = molecular target: T1, Tyrosine-protein kinase TXK (Homo sapiens) (UniProt P42681); settings: at 0.1 µM
# T1 sequence (whole entry): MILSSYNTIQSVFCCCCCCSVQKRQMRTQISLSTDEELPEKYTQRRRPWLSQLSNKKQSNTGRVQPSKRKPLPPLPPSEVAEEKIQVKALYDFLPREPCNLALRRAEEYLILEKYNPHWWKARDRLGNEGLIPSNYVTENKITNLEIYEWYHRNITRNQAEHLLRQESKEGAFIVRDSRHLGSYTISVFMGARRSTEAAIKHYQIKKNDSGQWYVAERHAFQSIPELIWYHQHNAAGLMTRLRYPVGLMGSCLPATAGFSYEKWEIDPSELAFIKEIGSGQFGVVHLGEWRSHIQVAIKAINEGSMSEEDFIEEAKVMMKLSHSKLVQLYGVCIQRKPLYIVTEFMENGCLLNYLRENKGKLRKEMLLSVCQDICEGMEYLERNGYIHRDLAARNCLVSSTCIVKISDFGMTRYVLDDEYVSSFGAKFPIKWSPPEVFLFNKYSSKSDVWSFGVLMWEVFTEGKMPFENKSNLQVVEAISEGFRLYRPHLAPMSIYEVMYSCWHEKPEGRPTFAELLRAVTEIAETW
# [7] = molecular target: T1, Tyrosine-protein kinase TXK (Homo sapiens); settings: at 1 µM
# [8] = molecular target: Non-receptor tyrosine-protein kinase TYK2 (Homo sapiens) (UniProt P29597); settings: at 0.1 µM;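 also: each value is a mean of the inhibition readings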
# Chain of Non-receptor tyrosine-protein kinase TYK2 (Homo sapiens) (P29597 whole entry): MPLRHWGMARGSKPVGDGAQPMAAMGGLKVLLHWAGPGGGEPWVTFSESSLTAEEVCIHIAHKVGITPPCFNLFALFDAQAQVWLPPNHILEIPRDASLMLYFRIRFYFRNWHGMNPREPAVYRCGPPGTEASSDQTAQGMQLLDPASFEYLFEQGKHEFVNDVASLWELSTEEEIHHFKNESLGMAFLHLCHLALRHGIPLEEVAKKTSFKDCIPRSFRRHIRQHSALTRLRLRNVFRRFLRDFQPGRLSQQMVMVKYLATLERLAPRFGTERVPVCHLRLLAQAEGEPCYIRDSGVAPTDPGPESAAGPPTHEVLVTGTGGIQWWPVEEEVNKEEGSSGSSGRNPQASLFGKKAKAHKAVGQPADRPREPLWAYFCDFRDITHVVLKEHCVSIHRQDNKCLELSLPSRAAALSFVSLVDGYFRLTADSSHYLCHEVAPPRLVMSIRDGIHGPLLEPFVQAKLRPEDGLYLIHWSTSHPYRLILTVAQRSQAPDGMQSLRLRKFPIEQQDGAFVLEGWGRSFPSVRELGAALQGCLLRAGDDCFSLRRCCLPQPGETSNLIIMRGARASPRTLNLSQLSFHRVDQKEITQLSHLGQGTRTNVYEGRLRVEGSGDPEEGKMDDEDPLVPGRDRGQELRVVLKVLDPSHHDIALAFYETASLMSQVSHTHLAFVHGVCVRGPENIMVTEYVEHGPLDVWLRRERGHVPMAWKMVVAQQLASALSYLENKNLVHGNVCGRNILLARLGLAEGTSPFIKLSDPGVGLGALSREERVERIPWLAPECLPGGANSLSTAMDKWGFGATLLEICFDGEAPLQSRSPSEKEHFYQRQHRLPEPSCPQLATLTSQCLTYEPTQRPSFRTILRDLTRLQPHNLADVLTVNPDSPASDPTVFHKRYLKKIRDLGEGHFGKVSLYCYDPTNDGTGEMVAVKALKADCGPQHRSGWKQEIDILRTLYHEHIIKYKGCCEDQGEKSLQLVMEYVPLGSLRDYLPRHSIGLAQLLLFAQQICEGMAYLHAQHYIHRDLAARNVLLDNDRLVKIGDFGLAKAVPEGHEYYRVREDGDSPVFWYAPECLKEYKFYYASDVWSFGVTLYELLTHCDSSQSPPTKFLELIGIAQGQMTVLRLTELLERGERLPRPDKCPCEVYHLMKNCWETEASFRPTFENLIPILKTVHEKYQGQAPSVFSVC
# [9] = molecular target: T2, Dual specificity protein kinase TTK (Homo sapiens) (UniProt P33981); settings: at 1 µM;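 also: reported figures are mean TTK inhibition at 1 µM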
# T2 sequence (whole entry): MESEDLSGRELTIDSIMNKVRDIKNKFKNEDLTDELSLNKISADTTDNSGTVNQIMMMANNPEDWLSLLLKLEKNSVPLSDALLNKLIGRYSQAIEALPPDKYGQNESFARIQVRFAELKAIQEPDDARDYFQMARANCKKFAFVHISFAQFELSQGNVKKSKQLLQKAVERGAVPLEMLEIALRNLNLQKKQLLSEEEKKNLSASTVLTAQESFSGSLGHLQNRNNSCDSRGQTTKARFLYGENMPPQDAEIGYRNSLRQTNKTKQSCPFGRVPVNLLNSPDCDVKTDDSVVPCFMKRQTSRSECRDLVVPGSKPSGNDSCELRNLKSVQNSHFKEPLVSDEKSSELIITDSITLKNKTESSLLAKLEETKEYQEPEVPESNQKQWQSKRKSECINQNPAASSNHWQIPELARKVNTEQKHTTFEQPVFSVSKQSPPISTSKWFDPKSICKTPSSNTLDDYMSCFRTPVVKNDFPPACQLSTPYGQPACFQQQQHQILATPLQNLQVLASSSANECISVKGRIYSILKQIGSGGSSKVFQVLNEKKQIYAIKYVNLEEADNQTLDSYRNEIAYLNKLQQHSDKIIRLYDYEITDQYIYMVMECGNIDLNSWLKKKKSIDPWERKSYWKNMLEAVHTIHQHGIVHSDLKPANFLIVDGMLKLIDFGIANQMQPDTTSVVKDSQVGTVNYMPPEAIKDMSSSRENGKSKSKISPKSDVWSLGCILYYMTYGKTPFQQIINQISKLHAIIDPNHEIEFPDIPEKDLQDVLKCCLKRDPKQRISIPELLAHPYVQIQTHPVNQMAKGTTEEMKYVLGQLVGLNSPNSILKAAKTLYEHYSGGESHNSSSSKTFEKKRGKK
# [10] = molecular target: T3, Aurora kinase A (Homo sapiens) (UniProt O14965); settings: at 0.1 µM
# T3 sequence (whole entry): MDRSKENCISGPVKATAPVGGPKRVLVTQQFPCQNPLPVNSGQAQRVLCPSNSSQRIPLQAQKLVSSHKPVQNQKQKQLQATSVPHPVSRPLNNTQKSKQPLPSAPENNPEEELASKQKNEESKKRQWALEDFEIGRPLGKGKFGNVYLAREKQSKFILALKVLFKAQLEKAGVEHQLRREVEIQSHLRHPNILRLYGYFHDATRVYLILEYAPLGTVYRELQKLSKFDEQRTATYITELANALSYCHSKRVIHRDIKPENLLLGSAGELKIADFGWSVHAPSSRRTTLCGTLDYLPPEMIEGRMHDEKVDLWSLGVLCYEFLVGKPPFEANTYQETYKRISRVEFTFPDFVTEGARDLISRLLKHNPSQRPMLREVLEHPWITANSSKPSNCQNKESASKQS
# [11] = molecular target: T3, Aurora kinase A (Homo sapiens); settings: at 1 µM
# [12] = molecular target: Aurora kinase B (Homo sapiens) (UniProt Q96GD4); settings: at 0.1 µM
# [13] = molecular target: Aurora kinase B (Homo sapiens) (UniProt Q96GD4); settings: at 1 µM
# [14] = molecular target: T4, Aurora kinase C (Homo sapiens) (UniProt Q9UQB9); settings: at 0.1 µM
# T4 sequence (whole entry): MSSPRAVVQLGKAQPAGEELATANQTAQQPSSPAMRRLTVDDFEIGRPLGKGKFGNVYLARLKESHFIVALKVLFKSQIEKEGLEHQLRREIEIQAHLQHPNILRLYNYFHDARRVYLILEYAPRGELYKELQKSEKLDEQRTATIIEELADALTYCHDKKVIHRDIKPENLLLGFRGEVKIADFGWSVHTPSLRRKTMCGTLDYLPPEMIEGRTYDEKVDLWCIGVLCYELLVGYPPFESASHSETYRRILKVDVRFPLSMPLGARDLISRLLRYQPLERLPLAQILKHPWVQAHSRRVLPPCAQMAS
# [15] = molecular target: T4, Aurora kinase C (Homo sapiens); settings: at 1 µM
# [16] = molecular target: Serine/threonine-protein kinase 10 (Homo sapiens) (UniProt O94804); settings: at 0.1 µM
# [17] = molecular target: Serine/threonine-protein kinase 10 (Homo sapiens) (UniProt O94804); settings: at 1 µM
# [18] = molecular target: T5, Mitogen-activated protein kinase kinase kinase kinase 2 (Homo sapiens) (UniProt Q12851); settings: at 0.1 µM
# T5 sequence (whole entry): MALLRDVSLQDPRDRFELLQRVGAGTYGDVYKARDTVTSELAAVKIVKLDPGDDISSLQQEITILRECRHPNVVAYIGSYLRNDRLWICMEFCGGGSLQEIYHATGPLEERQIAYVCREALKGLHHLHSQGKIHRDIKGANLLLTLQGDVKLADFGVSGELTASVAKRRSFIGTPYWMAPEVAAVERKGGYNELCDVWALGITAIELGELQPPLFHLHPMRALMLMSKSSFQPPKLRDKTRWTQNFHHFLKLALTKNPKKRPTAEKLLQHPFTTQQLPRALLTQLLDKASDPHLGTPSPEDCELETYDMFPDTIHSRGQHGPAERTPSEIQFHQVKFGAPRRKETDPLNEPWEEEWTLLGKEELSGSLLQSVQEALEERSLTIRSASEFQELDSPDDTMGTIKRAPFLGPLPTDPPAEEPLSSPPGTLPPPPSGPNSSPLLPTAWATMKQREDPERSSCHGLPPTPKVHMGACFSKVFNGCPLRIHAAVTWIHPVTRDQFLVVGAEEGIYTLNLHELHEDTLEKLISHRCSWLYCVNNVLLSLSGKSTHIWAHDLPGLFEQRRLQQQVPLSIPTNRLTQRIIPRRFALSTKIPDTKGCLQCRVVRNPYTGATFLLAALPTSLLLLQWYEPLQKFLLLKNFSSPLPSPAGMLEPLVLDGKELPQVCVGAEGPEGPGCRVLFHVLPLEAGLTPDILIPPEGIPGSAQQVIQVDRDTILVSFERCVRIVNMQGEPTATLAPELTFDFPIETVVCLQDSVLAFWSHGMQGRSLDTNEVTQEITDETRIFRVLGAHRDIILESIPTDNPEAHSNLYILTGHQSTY
# [19] = molecular target: T5, Mitogen-activated protein kinase kinase kinase kinase 2 (Homo sapiens); settings: at 1 µM
# [20] = molecular target: Mitogen-activated protein kinase kinase kinase kinase 4 (Homo sapiens) (UniProt O95819); settings: at 0.1 µM
# Chain of Mitogen-activated protein kinase kinase kinase kinase 4 (Homo sapiens) (O95819 2-1239 limits assumed): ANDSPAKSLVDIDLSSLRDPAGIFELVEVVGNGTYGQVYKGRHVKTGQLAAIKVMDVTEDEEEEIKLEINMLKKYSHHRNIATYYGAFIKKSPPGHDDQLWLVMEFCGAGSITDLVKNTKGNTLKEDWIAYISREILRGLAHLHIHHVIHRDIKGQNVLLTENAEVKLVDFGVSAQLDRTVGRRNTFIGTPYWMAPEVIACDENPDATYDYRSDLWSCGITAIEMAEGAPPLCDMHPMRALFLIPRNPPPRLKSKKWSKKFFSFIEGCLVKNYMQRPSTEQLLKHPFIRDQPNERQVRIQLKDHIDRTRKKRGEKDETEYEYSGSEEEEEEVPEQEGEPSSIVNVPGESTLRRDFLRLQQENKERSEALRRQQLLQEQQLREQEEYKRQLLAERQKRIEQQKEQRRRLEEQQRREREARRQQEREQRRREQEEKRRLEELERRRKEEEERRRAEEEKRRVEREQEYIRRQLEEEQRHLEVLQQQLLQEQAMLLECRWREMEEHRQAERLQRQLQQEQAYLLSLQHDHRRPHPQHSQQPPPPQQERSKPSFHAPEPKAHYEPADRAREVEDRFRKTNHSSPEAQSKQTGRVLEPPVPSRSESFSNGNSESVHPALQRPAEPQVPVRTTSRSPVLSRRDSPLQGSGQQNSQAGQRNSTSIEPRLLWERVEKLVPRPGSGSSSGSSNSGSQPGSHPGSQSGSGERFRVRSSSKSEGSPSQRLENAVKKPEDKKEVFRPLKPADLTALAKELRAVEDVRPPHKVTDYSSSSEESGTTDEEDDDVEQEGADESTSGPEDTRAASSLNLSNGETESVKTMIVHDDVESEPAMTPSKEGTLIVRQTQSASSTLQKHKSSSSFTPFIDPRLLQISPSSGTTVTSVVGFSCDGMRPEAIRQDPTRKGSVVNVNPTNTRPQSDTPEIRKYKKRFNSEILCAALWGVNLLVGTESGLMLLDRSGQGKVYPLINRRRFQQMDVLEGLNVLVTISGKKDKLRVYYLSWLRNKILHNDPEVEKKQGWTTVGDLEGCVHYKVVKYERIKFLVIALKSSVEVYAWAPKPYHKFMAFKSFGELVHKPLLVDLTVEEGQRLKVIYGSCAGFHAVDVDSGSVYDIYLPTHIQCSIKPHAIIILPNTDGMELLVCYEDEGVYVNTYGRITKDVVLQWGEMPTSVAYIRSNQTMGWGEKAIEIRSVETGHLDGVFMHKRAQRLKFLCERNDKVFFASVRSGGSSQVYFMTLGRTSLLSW
# Chain of BDNF/NT-3 growth factors receptor (Homo sapiens) (Q16620 32-822 limits assumed): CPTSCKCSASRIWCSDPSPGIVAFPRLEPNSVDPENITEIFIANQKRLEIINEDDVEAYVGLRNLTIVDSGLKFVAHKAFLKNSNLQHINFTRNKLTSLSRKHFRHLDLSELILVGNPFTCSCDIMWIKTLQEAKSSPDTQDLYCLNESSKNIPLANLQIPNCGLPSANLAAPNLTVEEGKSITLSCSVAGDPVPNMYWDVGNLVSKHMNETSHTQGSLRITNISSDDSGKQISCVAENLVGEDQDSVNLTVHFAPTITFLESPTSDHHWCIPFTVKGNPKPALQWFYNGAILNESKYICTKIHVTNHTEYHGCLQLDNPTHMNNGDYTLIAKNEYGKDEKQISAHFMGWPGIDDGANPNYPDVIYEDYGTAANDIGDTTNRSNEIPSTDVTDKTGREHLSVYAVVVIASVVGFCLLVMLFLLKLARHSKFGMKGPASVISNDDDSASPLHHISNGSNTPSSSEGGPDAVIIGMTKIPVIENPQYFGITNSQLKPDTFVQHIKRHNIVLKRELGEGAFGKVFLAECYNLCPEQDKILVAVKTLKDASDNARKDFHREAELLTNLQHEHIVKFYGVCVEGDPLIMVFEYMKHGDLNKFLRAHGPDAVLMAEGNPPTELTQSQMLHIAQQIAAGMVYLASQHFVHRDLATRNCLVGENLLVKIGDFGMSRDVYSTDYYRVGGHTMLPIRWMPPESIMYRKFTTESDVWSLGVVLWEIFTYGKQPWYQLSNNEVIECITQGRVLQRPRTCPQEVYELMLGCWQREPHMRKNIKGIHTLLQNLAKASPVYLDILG
# Chain of High affinity nerve growth factor receptor (Homo sapiens) (P04629 33-796 limits assumed): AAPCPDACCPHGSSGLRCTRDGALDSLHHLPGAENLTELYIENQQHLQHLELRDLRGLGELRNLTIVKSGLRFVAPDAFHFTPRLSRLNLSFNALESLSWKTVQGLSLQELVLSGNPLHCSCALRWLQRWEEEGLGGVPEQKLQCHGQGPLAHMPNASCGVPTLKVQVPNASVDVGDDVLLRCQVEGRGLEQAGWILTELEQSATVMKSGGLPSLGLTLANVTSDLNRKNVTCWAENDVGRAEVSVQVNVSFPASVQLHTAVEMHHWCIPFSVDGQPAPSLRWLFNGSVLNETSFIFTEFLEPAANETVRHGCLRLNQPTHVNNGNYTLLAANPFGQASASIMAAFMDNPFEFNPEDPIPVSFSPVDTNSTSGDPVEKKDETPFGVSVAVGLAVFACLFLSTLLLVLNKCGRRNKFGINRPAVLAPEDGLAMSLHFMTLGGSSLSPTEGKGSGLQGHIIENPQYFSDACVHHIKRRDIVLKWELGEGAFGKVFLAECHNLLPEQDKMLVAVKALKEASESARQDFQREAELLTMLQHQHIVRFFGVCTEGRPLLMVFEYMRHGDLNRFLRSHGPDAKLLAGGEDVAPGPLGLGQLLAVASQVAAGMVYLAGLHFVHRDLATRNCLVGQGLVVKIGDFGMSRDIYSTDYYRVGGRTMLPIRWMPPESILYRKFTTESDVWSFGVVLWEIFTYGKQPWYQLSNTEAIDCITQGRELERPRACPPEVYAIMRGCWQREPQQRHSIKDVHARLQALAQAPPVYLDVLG
Compound,inhibition [1],inhibition [2],inhibition [3],inhibition [4],inhibition [5],inhibition [6],inhibition [7],inhibition [8],inhibition [9],inhibition [10],inhibition [11],inhibition [12],inhibition [13],inhibition [14],inhibition [15],inhibition [16],inhibition [17],inhibition [18],inhibition [19],inhibition [20]
CCc1ccc(Oc2nccc(-c3c(-c4ccc(F)cc4)ncn3C3CCNCC3)n2)cc1,3.03%,1.6%,2.36%,1.82%,3.29%,6.85%,4.56%,1.68%,4.86%,3.7%,2.66%,3.48%,2.75%,1.29%,3.88%,4.86%,8.03%,1.71%,15.4%,2.58%
Fc1ccc(-c2ncn(CCCN3CCOCC3)c2-c2ccncc2)cc1,-2.74%,-0.51%,-1.43%,-0.42%,-2.77%,1.42%,2%,1.6%,5.54%,-0.48%,3.87%,0.52%,5.52%,-0.04%,10.1%,1.1%,3.83%,2.31%,1.14%,2.27%
NC(=O)c1ccc(Oc2nccc(-c3c(-c4ccc(F)cc4)ncn3C3CCNCC3)n2)cc1,5.13%,4.3%,5.18%,3.1%,4.93%,8.98%,6.85%,-1.79%,12.5%,3.58%,2.99%,2.63%,3.74%,2.2%,0.43%,7.75%,8.82%,-0.61%,1.55%,1.45%
Fc1ccc(-c2nc3n(c2-c2ccncc2)CCS3)cc1,1.45%,2.62%,0.16%,2.96%,3.11%,-0.13%,-0.14%,-8.34%,9.6%,-1.28%,1.43%,-0.42%,2.92%,-1.97%,13.6%,1.88%,6.87%,1.36%,6.73%,5.82%
COC(=O)Nc1nc2ccc(Sc3ccc(NC(=O)Nc4cc(C(F)(F)F)ccc4F)cc3)cc2[nH]1,83%,15.1%,71.8%,15.5%,69.5%,3.58%,4.98%,-0.72%,8.33%,1.16%,7.64%,0.96%,8.08%,1.09%,6.4%,18.9%,72.7%,7.11%,27.5%,5%
O=C(Nc1n[nH]c2nc(-c3ccco3)ccc12)C1CC1,3.29%,0.95%,2.36%,1.6%,5.42%,2.21%,2.84%,-1.75%,-0.72%,2.22%,11.4%,1.7%,8.39%,1.88%,7.39%,4.1%,9.62%,0.49%,4.84%,4.17%
NS(=O)(=O)c1ccc(Nc2cc(-c3ccc(O)c(F)c3)n[nH]2)cc1,36.2%,6.06%,36.7%,10.5%,47.7%,-1.15%,-0.33%,0.21%,10%,-2.14%,37.3%,0.09%,19.4%,-0.76%,22.4%,-0.42%,16.4%,0.41%,6.09%,18.7%
CS(=O)(=O)CCNCc1cc(-c2cc3c(Nc4ccc(OCc5cccc(F)c5)c(Cl)c4)ncnc3s2)cs1,7.01%,3.47%,5.03%,5.13%,3.52%,7.43%,6.57%,-4.26%,9.22%,4.18%,4.87%,5.13%,9.34%,3.65%,8.71%,9.33%,12.9%,0.39%,3.81%,4.31%
c1ccc(-c2n[nH]cc2-c2ccnc(-c3ccc(OCCN4CCOCC4)cc3)c2)nc1,-0.7%,0.05%,0.41%,1.29%,3.05%,5.88%,6.57%,4.24%,0.86%,0.43%,7.41%,7.03%,11.9%,5.43%,18.2%,3.53%,6.24%,6.4%,7.48%,28.6%
CCc1cccc(CC)c1/C=C/c1cncc(C(=O)NC)c1,1.65%,1.04%,3.79%,1.36%,3.49%,3.65%,8.4%,-7.46%,-0.69%,2.26%,6.42%,-0.55%,6.73%,0.82%,11.7%,1.38%,5.08%,0.77%,0.32%,1.73%
Nc1nccc(-c2c(-c3ccc(F)cc3)ncn2C2CCC(O)CC2)n1 (stereo not given),-0.08%,1.41%,5.91%,2%,11.3%,1.58%,19.2%,-2.03%,-0.22%,-2.33%,22%,-3.41%,4.15%,-1.77%,-2.2%,-0.75%,9.11%,2.53%,16.2%,9.24%
